Laboratory results taken from PubChem BioAssay (NCATS).
Results filed as inconclusive are left out. Calls follow the shape of the dose curve; as a rule, active = well fitted curve in either direction with a large enough effect (not every such curve was filed as active); inconclusive = small, poorly fitted or top-dose-only effect, or another doubt; inactive = flat fitted curve, though single readings scatter.

assay: AP1 Signaling Pathway (AID 357); settings: ME-180 (cervical carcinoma) AP-1-bla reporter, EGF-induced, beta-lactamase ratio, 5 h; at 17.2 µM (top of the series) unless noted;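 also: ME-180 reporter cells stimulated with EGF at its EC50 level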
How it was run: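 Read-out was the 460nm/530nm emission ratio (excitation 405nm) after CCF4 loading for 2.5 hours at room temperature. Cells carried an AP-1-driven beta-lactamase reporter, were stimulated with EC50 EGF plus compound for 5 hours, and AC50 values came from titrations.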
% is scaled to controls: 0 for no effect and ±100 for the full control effect.

Activity change, negative = inhibition, inactive:
CCOC(=O)CC1=NC(=O)CS1 2.69%, Cc1cc(=O)oc2cc(OCC(=O)NCc3cccnc3)ccc12 0.0607%, CC1(C)Cc2ccccc2-c2c1c(=O)n(-c1ccccc1)c1nnnn21 -13.7%, CCN(CC)C(=O)C1CCN(c2ncnc3c2cnn3-c2ccc(C)cc2C)CC1 -10.6%, COCCNc1oc(-c2ccc(Cl)cc2)nc1C#N -8.7%, CCCNc1ncnc2c1cnn2-c1ccc(OC)cc1 -10.2%, Cc1nc2ccccc2cc1O 13.6%, Cc1cc(C)n(CC2CC(=O)N(c3cc(Cl)cc(Cl)c3)C2=O)n1 (stereo not given) -15.1%, Cc1ccc2[nH]c3c(c2c1)CN(C(=O)CN1CC(C)OC(C)C1)CC3 (stereo not given) -2.87%, CCC(NC(=O)Nc1ccc(O)cc1)(C(F)(F)F)C(F)(F)F -8.11%, O=C(O)c1cc2sccc2s1 -0.721%, CC(C)OC(=O)CC1=NC(=O)CS1 3.43%, COc1ccc(/C=C(/C#N)c2cccnc2)cc1OC -13.8%, CC(=O)N(Cc1ccccc1)c1ccc(C(=O)O)cc1 1.39%, CCOC(=O)Cn1nc(C)c2ccccc2c1=O 5.31%, COc1cccc(C2=CC(c3ccccc3)n3ncnc3N2)c1 (stereo not given) -21.4%, COc1ccc(CN2CCC(=O)NC2=O)cc1 9.75%, O=C1C2ON(c3ccccc3)C(c3ccncc3)C2C(=O)N1c1ccc(Br)cc1 (stereo not given) -1.42%, CCOC(=O)CC(=O)CSc1[nH]c(=O)cc(C)c1C#N 8.86%, Cc1cccc(-c2nnc3n2N=C(c2ccc(Br)cc2)CS3)c1 11.1%, CC(C)OC(=O)[C@H]1[C@H](c2ccc(Cl)cc2)[C@@](C#N)(C(N)=O)[C@@H]2C=CC(C(N)=O)=CN21 -13.7%, COC(=O)CSc1nnc2n(-c3ccc(OC)cc3)c(=O)c3c4c(sc3n12)CCCCC4 -16%, CC(C)c1ccc(O)c(N)c1 -2.33%, Cc1ccc(N2C(=O)CC(Cn3nc(C)cc3C)C2=O)cc1 (stereo not given) -1.66%, CCC1(C)Cc2c(sc3[nH]c(=O)[nH]c(=O)c23)CS1 (stereo not given) 6.31%, Cc1nnc(C)n1/N=C/c1cccn1C 4.24%, CCOC(=O)C1(c2nc(N)cs2)COC(=O)C1 (stereo not given) 6.34%, OC(CNCCCN1CCCCC1)COc1ccccc1 (stereo not given) -10.5%, COc1ccc(OC)c2c1CCC2=O -7.3%, COc1ccc(N2CCN(c3nc4c(c(=O)[nH]c(=O)n4C)n3CCCc3ccccc3)CC2)cc1 22%, COc1ccc(OC)c(C2C(C#N)=C(N)Oc3cc(C)[nH]c(=O)c32)c1 (stereo not given) -7.62%, O=C(c1nsnc1-c1ccccc1O)N1CCCCC1 12.2%, CC1C/C=C/C=C/C=C/C=C/C(O[C@@H]2O[C@H](C)[C@@H](O)[C@H](N)[C@@H]2O)CC2OC(O)(CC(O)CC3OC3/C=C/C(=O)O1)CC(O)C2C(=O)O (stereo not given in full) 1.3%, Cc1ccccc1OCC(O)Cn1c(N2CCN(c3ccccc3)CC2)nc2c1c(=O)[nH]c(=O)n2C (stereo not given) 14.4%, C=CCOc1ccc(/C(O)=C2/C(=O)C(=O)N(CCCN3CCOCC3)C2c2ccccc2)cc1 (stereo not given) -4.92%, O=C(CN1C(=O)c2ccccc2C1=O)NCc1ccccn1 -3.27%, N/C(=N\S(=O)(=O)c1ccc(Cl)s1)c1ccccc1 -2.33%, CC(=O)C(=[N+]=[N-])C(=O)NCc1ccccc1 7.12%, CCN(CC)CCN1C(=O)C(=O)/C(=C(/O)c2ccc(F)cc2)C1c1cccnc1 (stereo not given) 12.6%, CCOC(=O)COc1ccc(Oc2nc(C)cc(OC)n2)nn1 13.9%

assay: NFAT Signaling Pathway (AID 444); settings: Jurkat NFAT-bla M1, carbachol, beta-lactamase ratio, 5 h; at 17.2 µM (top of the series) unless noted;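 also: carbachol stimulus at about its EC50 of 1 µM final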
How it was run: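 Read-out: CCF4 FRET ratio (460 nm/530 nm) after 1 h RT dye loading, used for %activity and AC50 from titration series. Cells: Jurkat NFAT-β-lactamase/M1 line, treated with compound plus 1 uM carbachol for 5 h, 37 °C.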

Activity change, negative = inhibition, inactive:
CCOC(=O)CC1=NC(=O)CS1 0.359%, Cc1cc(=O)oc2cc(OCC(=O)NCc3cccnc3)ccc12 -8.13%, CC1(C)Cc2ccccc2-c2c1c(=O)n(-c1ccccc1)c1nnnn21 -24.9%, CCN(CC)C(=O)C1CCN(c2ncnc3c2cnn3-c2ccc(C)cc2C)CC1 7.48%, COCCNc1oc(-c2ccc(Cl)cc2)nc1C#N -6.46%, CCCNc1ncnc2c1cnn2-c1ccc(OC)cc1 3.93%, Cc1nc2ccccc2cc1O 7.71%, Cc1cc(C)n(CC2CC(=O)N(c3cc(Cl)cc(Cl)c3)C2=O)n1 (stereo not given) -7.21%, Cc1ccc2[nH]c3c(c2c1)CN(C(=O)CN1CC(C)OC(C)C1)CC3 (stereo not given) -2.75%, CCC(NC(=O)Nc1ccc(O)cc1)(C(F)(F)F)C(F)(F)F 8.99%, O=C(O)c1cc2sccc2s1 -6.24%, CC(C)OC(=O)CC1=NC(=O)CS1 8.36%, COc1ccc(/C=C(/C#N)c2cccnc2)cc1OC -0.696%, CC(=O)N(Cc1ccccc1)c1ccc(C(=O)O)cc1 -12.1%, CCOC(=O)Cn1nc(C)c2ccccc2c1=O 3.38%, COc1cccc(C2=CC(c3ccccc3)n3ncnc3N2)c1 (stereo not given) -15.1%, COc1ccc(CN2CCC(=O)NC2=O)cc1 -0.653%, O=C1C2ON(c3ccccc3)C(c3ccncc3)C2C(=O)N1c1ccc(Br)cc1 (stereo not given) 10.7%, CCOC(=O)CC(=O)CSc1[nH]c(=O)cc(C)c1C#N 2.85%, Cc1cccc(-c2nnc3n2N=C(c2ccc(Br)cc2)CS3)c1 -1.71%, CC(C)OC(=O)[C@H]1[C@H](c2ccc(Cl)cc2)[C@@](C#N)(C(N)=O)[C@@H]2C=CC(C(N)=O)=CN21 -5.51%, COC(=O)CSc1nnc2n(-c3ccc(OC)cc3)c(=O)c3c4c(sc3n12)CCCCC4 -18.9%, CC(C)c1ccc(O)c(N)c1 12.3%, Cc1ccc(N2C(=O)CC(Cn3nc(C)cc3C)C2=O)cc1 (stereo not given) 6.84%, CCC1(C)Cc2c(sc3[nH]c(=O)[nH]c(=O)c23)CS1 (stereo not given) 6.7%, Cc1nnc(C)n1/N=C/c1cccn1C 13.1%, CCOC(=O)C1(c2nc(N)cs2)COC(=O)C1 (stereo not given) -1.85%, OC(CNCCCN1CCCCC1)COc1ccccc1 (stereo not given) -28.5%, COc1ccc(OC)c2c1CCC2=O -3.76%, COc1ccc(N2CCN(c3nc4c(c(=O)[nH]c(=O)n4C)n3CCCc3ccccc3)CC2)cc1 -12.3%, COc1ccc(OC)c(C2C(C#N)=C(N)Oc3cc(C)[nH]c(=O)c32)c1 (stereo not given) -4.06%, O=C(c1nsnc1-c1ccccc1O)N1CCCCC1 6.47%, CC1C/C=C/C=C/C=C/C=C/C(O[C@@H]2O[C@H](C)[C@@H](O)[C@H](N)[C@@H]2O)CC2OC(O)(CC(O)CC3OC3/C=C/C(=O)O1)CC(O)C2C(=O)O (stereo not given in full) 0.554%, Cc1ccccc1OCC(O)Cn1c(N2CCN(c3ccccc3)CC2)nc2c1c(=O)[nH]c(=O)n2C (stereo not given) -4.3%, C=CCOc1ccc(/C(O)=C2/C(=O)C(=O)N(CCCN3CCOCC3)C2c2ccccc2)cc1 (stereo not given) 12.9%, O=C(CN1C(=O)c2ccccc2C1=O)NCc1ccccn1 16.6%, N/C(=N\S(=O)(=O)c1ccc(Cl)s1)c1ccccc1 -13.4%, CC(=O)C(=[N+]=[N-])C(=O)NCc1ccccc1 -14.9%, CCN(CC)CCN1C(=O)C(=O)/C(=C(/O)c2ccc(F)cc2)C1c1cccnc1 (stereo not given) 3.02%, CCOC(=O)COc1ccc(Oc2nc(C)cc(OC)n2)nn1 12.6%
